HCMV antiviral – blocks human cytomegalovirus replication. HFF cells, HCMV-luciferase reporter, 72 h; stronger effect = lower value. activity change, negative = inhibition, % at 57.5 µM. actives 4.5% (n = 410,000); in the data active means activity change below about -60%; inconclusive means no clear call, values can overlap the other calls; inactive means above about -39%
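Compounds were evaluated in HFFs infected with an HCMV luciferase reporter virus (MOI 1 PFU/cell). Luciferase in lysates collected 72 h post infection served as the replication measure.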
Pf growth 48h – P. falciparum growth inhibition at 48 hours (one generation); P. falciparum luciferase growth in erythrocytes, 48 h; Potency, µM (top dose mostly 28.7 µM), for inactives: at the highest dose activity change, negative = inhibition, hits mostly inhibitors; actives 5.9% (n = 310,000); further: potency means the concentration at half of the fitted maximal effect
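Firefly luciferase activity from engineered P. falciparum reports growth; inhibitors lower the luminescent signal. Cultures contained 2% hematocrit erythrocytes at 0.1% final parasitemia.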
HCV inhibitor – HCV inhibition | Huh7.5.1 HCVcc-Cre infection, luciferase reporter, 44 h | Potency, µM (series often up to 41.8 µM), for inactives: at the top dose activity change, negative = inhibition, actives largely listed as inhibitors | actives 3.4% (n = 340,000) | AID 651820; further: potency means the concentration at half of the fitted maximal effect
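A cell-based infection assay in which seeded cells (1,000 per well) receive test compound after 4 h, are inoculated with HCVcc-Cre at approximately 0.5 moi, and are incubated 44 h before luminescence detection.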
Pf growth 96h – P. falciparum growth inhibition at 96 hour, primary screen for plastid delayed-death inhibitors. P. falciparum luciferase reporter growth, 96 h. AID 504834. actives 6.9% (n = 320,000). Potency, µM (titrated, usually from 28.7 µM), inactives show at the top dose activity change, negative = inhibition, usual class: inhibitors; further: potency means the concentration at half of the fitted maximal effect
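96 h incubation, 37 C, 5% CO2, of luciferase-reporter P. falciparum-infected RBCs (2% hematocrit, 0.05% parasitemia final) with test compounds; endpoint luminescence.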
* = called active by the depositor; ! = not active in a repeat; [ ] = remark or other dose. Most compounds without a hit are left out; they make up all but 13% or so of the library. Unless noted, the call rests on the fitted dose curve; in most records, active means well fitted inhibition curve with a large enough effect; inconclusive means small, poorly fitted or top-dose-only effect, or another doubt; inactive means no such curve, though single readings can be large or run the other way. On the % scale 0 is the no-effect control and ±100 the full control effect.

How did COc1cc(C(=O)NC2CCN(C)CC2)ccc1Nc1ncc2c(n1)N(C1CCCCC1)CCC(=O)N2C do in these assays?
HCMV antiviral: inconclusive; HCV inhibitor: 1.8µM*

What do the screens show for `Cc1cccc(C(=O)Nc2cccc3cccnc23)c1`?
HCMV antiviral: 120; Pf growth 48h: 97%; HCV inhibitor: -5%; Pf growth 96h: 180%

What do the screens show for `CCOC(=O)c1c(CNCCN(CC)CC)n(C)c2cc(Br)c(OC)cc12`?
HCMV antiviral: 4; HCV inhibitor: inconclusive; Pf growth 96h: -5%

What do the screens show for `Cc1cc2c(cc1S(=O)(=O)CCC(=O)N1CCCCC1C)OCC(=O)N2` (configuration not stated)?
HCMV antiviral: -5

Results for COc1ccc(NC(=O)CN(C)C(=O)/C=C/c2cn(-c3ccccc3)nc2-c2ccc(C)cc2)cc1 ?
HCMV antiviral: -38; Pf growth 48h: 9.3µM*; HCV inhibitor: inconclusive; Pf growth 96h: 13µM*

How did Cn1c(CCNC(=O)c2ccco2)nc2cc(NC(=O)COc3ccc(Cl)cc3)ccc21 do in these assays?
HCMV antiviral: -14

Results for CCc1ccc(OCCCSc2nc(-c3ccc(C(C)(C)C)cc3)nc3cc(=O)[nH]n23)cc1 ?
HCMV antiviral: -84*

How did O=C(CSCc1c(F)cccc1Cl)NCc1ccco1 do in these assays?
HCMV antiviral: -5; Pf growth 48h: inconclusive; HCV inhibitor: 2%; Pf growth 96h: 61%

How did COc1ccc(NC2CCCN(C(=O)Cn3ccc(C)n3)C2)cc1OC (configuration not stated) do in these assays?
HCMV antiviral: 25; Pf growth 48h: -15%; HCV inhibitor: 4%; Pf growth 96h: 5.2µM*

Results for O=C(NCC1CC1)c1nnc2n1CCN(C(=O)c1cccc3c1OCCO3)C2 ?
HCMV antiviral: 11

How did N#Cc1ccsc1NC(=O)c1ccc(Cl)c([N+](=O)[O-])c1 do in these assays?
HCMV antiviral: -27; Pf growth 48h: 17%; HCV inhibitor: -3%; Pf growth 96h: inconclusive

What do the screens show for `C[C@]1(c2ccccc2)OC(C(=O)O)=CC1=O`?
Pf growth 48h: -8%; Pf growth 96h: 10%

How did COc1ccc(Sc2nc(-c3ccccn3)ncc2OC)cc1 do in these assays?
HCMV antiviral: inconclusive; Pf growth 48h: 3.3µM*; HCV inhibitor: inconclusive; Pf growth 96h: 3.3µM*

Results for O=C(Nc1ccccc1OC(=O)c1ccc(Cl)cc1)c1ccc(Cl)cc1 ?
HCMV antiviral: 44; Pf growth 48h: inconclusive; HCV inhibitor: 10%; Pf growth 96h: inconclusive

Results for O=C(CCC1N=C2c3ccccc3N=C(SCc3ccc(F)cc3)N2C1=O)NCCc1ccccc1 (configuration not stated) ?
HCMV antiviral: -25

How did COc1ccc(-n2nc3c(c2NC(=O)CCl)CSC3)cc1 do in these assays?
HCMV antiviral: -29; Pf growth 48h: 0.74µM*; HCV inhibitor: -32%; Pf growth 96h: inconclusive

What do the screens show for `COc1cc2nc(SCC(=O)c3ccc(Br)cc3)n3nc(C)nc3c2cc1OC`?
HCMV antiviral: -11; Pf growth 48h: -3%; HCV inhibitor: inconclusive; Pf growth 96h: -13%

How did Clc1cccc(N/N=C/c2ccncc2)c1 do in these assays?
HCMV antiviral: 103; Pf growth 48h: 2.6µM*; HCV inhibitor: -15%; Pf growth 96h: -20%

What do the screens show for `O=C1CCC(=O)N1c1ccccc1`?
HCMV antiviral: 23; Pf growth 48h: -10%; HCV inhibitor: 11%; Pf growth 96h: -42%

What do the screens show for `CCOC(=O)C1=C(CSc2nc3ccccc3s2)NC(=O)NC1c1cccc([N+](=O)[O-])c1` (configuration not stated)?
HCMV antiviral: -1; Pf growth 48h: 5.9µM*; HCV inhibitor: 7%; Pf growth 96h: inconclusive

Results for CCOCCCNC(=O)C(NC(=O)c1ccc(NC(C)=O)cc1)c1ccc(Cl)cc1 (configuration not stated) ?
HCMV antiviral: -63*; Pf growth 48h: 6%; HCV inhibitor: 0%; Pf growth 96h: inconclusive

Results for Cc1noc(C)c1C(c1ccccc1)S(=O)(=O)c1ccccc1 (configuration not stated) ?
HCMV antiviral: 1; Pf growth 48h: 10%; HCV inhibitor: 5%; Pf growth 96h: -6%

What do the screens show for `COc1ccc(S(=O)(=O)N2CCCCCC2)cc1NC(=O)Cc1cc(OC)c(OC)c(OC)c1`?
HCMV antiviral: 2; Pf growth 48h: inconclusive; HCV inhibitor: -10%; Pf growth 96h: 3.7µM*

How did COc1ccc(-c2csc(NC3OC(=O)c4c3ccc(OC)c4OC)n2)cc1OC (configuration not stated) do in these assays?
HCMV antiviral: -98*; Pf growth 48h: -6%; HCV inhibitor: -77%; Pf growth 96h: inconclusive

What do the screens show for `Cc1nn(CC(=O)N2CCN(c3cccc(C(F)(F)F)c3)CC2)c(=O)c2cccn12`?
HCMV antiviral: -67*!; Pf growth 48h: 29%; HCV inhibitor: -28%; Pf growth 96h: 0%

What do the screens show for `CCCCc1ccc(NC(=S)N2CCCC(C)C2)cc1` (configuration not stated)?
HCMV antiviral: -67*; Pf growth 48h: 32%; HCV inhibitor: -20%; Pf growth 96h: 194%

How did Cc1ccc(CC(=O)CCc2ccccc2)cc1 do in these assays?
HCMV antiviral: 0; Pf growth 48h: 25%; HCV inhibitor: 10%; Pf growth 96h: 64%

How did Cc1cc(C(=O)NCCc2ccc(Cl)cc2)c2ccccc2n1 do in these assays?
HCMV antiviral: 3; Pf growth 48h: 26%; HCV inhibitor: -3%; Pf growth 96h: 20%

What do the screens show for `CCOc1ccc(C(=O)Nc2ccc(NC(=O)c3ccccc3)c(C)c2)cc1[N+](=O)[O-]`?
HCMV antiviral: -11; Pf growth 48h: 12%; HCV inhibitor: inconclusive; Pf growth 96h: 0.21µM*

Results for NC(=O)C1CCN(C(=O)C2CCC(=O)N(Cc3ccc(Cl)cc3)C2)CC1 (configuration not stated) ?
HCMV antiviral: 51; HCV inhibitor: 31%

Results for COc1ccc(CNC(=O)CN(Cc2ccccc2)S(=O)(=O)c2ccc(Cl)cc2)cc1 ?
HCMV antiviral: -17; HCV inhibitor: 10µM*; Pf growth 96h: inconclusive

How did COc1ccccc1N(CC(=O)NCCSCc1ccc(Cl)cc1)S(C)(=O)=O do in these assays?
HCMV antiviral: -33; Pf growth 48h: -15%[0.00184 µM]; HCV inhibitor: inconclusive; Pf growth 96h: inconclusive

How did CN1C(=O)C(O)(CC(=O)/C=C/c2ccco2)c2cc(Br)ccc21 (configuration not stated) do in these assays?
HCMV antiviral: 44; Pf growth 48h: inconclusive; HCV inhibitor: 11µM*; Pf growth 96h: inconclusive

Results for Cc1ccc(NC2CCCN(C(=O)CCC3=NNC(=O)CC3)C2)cc1C (configuration not stated) ?
HCMV antiviral: -10; Pf growth 48h: 8%; Pf growth 96h: 8.3µM*

What do the screens show for `COC(=O)CC1Oc2ccc(C)cc2NC1=O` (configuration not stated)?
HCMV antiviral: -4; HCV inhibitor: 16%; Pf growth 96h: 9.3µM*

How did O=C(COc1ccc(C(=S)N2CCCC2)cc1)Nc1ccc(F)cc1 do in these assays?
HCMV antiviral: inconclusive; Pf growth 48h: -22%; HCV inhibitor: -26%; Pf growth 96h: 10µM*

Source: PubChem BioAssay (National Center for Advancing Translational Sciences (NCATS))
